These results are taken from PubChem BioAssay (Tox21).

Experiment [1] can be described thus: A CellTox Green Cytotoxicity Assay to monitor cytotoxicity in HepG2 cells - 8 hour (AID 1224890). Also: nearly all actives have a fitted effect of over 45% in size. Summed up: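 First, HepG2 cells (600/well) mixed with reagent were plated; second, after 5 h at 37 C they received compounds via pintool; third, fluorescence was measured at 0 h through 40 h at 8 h intervals.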
A short description of experiment [2]: qHTS assay to identify small molecule antagonists of the estrogen receptor alpha (ER-alpha) signaling pathway using the BG1 cell line in the presence of 0.1 nM 17-beta-estradiol - cell viability counter screen (AID 1259241). Also: nearly all actives have a fitted effect of over 40% in size. A digest of the protocol:
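VM7Luc4E2, 4,000 cells/well, phenol red-free medium + 10% charcoal-stripped FBS; 24 hr plating; cpd + 0.1 nM E2 final, 22 hr 37C/5% CO2; CellTiter-Fluor 30 min, fluorescence.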
Background: In qHTS, concentration-response curves come from the screen itself.

Experiment [3] in a line: qHTS assay to identify small molecule antagonists of the androgen receptor (AR) signaling pathway using the MDA cell line in the presence of 0.5 nM R1881 - cell viability counter screen (AID 1259242). Also: nearly all actives have a fitted effect of over 45% in size. A digest of the protocol:
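qHTS format. MDA-kb2 (MMTV-luc, AR/GR responsive) + cpd + 0.5 nM R1881 final, 16 hr 37C/0% CO2 → CellTiter-Fluor 30 min → fluorescence intensity.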

A short description of experiment [4]: qHTS assay to identify small molecule phospholipidosis (PLD) inducers (AID 1259344; active = well fitted curve in the direction sought with a large enough effect; an effect the other way counts as inactive or inconclusive). Summed up: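 Phospholipid accumulation was scored by imaging: fixed, Hoechst-counterstained HepG2 cells stained with LipidTOX Red after 24 h compound exposure at 37 C. Read-outs were pit count and pit intensity per well or per cell, with amiodarone and DMSO controls.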
The nature of experiment [5]: qHTS assay to identify small molecule HDAC inhibitors (AID 1259364).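 Also: wild-type HCT-116 cells with endogenous class I/II HDAC activity; top concentration of the series differs between compounds; nearly all actives have a fitted effect of over 45% in size.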 Summed up: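 Quantitative high-throughput format: overnight-seeded HCT-116 cells got compounds for 2 hr at 37C; HDAC-Glo I/II reagent added, 30 min RT, luminescence measured.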
A short description of experiment [6]: qHTS assay to identify small molecule HDAC inhibitors - cell viability counter screen (AID 1259365). Also: series mostly up to about 92 µM; nearly all actives have a fitted effect of over 50% in size. A digest of the protocol:
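Luminescence from CellTiter-Glo, developed 30min at room temperature, reports viability of wild-type HCT-116 cells treated 2hr with compounds at 37 C and 5% CO2 after overnight plating.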

A short description of experiment [7]: qHTS assay to identify small molecule agonists of the sonic hedgehog signaling (Shh) pathway - cell viability counter screen (AID 1259366). Also: nearly all actives have a fitted effect of over 50% in size. A digest of the protocol: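 Cytotoxicity counter screen run in the same wells as the Shh reporter assay. NIH/3T3 cells carrying a Gli1 response element–driven luciferase were treated with DMSO-dissolved compounds for 24hr, and live-cell protease activity was measured with CellTiter-Fluor.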

Experiment [8] can be described thus: qHTS assay to identify small molecule agonists of the sonic hedgehog signaling (Shh) pathway (AID 1259368; calls by dose curve;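 also: NIH/3T3-derived 3T3Gli1-Luc cells carrying a stable Gli1-driven firefly luciferase reporter; series mostly up to about 92 µM; nearly all actives have a fitted effect of over 15% in size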). A digest of the protocol:
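Quantitative high-throughput format using a Gli1-driven firefly luciferase reporter line derived from NIH/3T3 cells. After a 24 hr compound treatment at 37 C and 5% CO2, luminescence reported Gli1 response element activity.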

A short description of experiment [9]: qHTS assay to identify small molecule antagonists of the sonic hedgehog signaling (Shh) pathway (AID 1259369; calls by dose curve; also: nearly all actives have a fitted effect of over 45% in size; also: potency is read from the fitted curve at half-maximal effect). Summed up:
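Stable Gli1-Luc reporter NIH/3T3 clone; quantitative HTS in stimulated mode with conditioned medium. Luminescence measured after 24hr compound treatment at 37 C.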

The target of experiment [10] is Estrogen receptor beta (Homo sapiens) (UniProt Q92731). Description: qHTS assay to identify small molecule agonists of the estrogen receptor beta (ER-beta) signaling pathway (AID 1259377; active = well fitted activation curve with a large enough effect in the signal ratio in the repeat runs, not every such curve was filed as active; the % refers to the signal ratio). A digest of the protocol:
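HEK293T ER-beta-UAS-bla; 2% charcoal-stripped FBS; cells pre-incubated 6 hr, compound 16 hr, 37C/5% CO2; LiveBLAzer B/G FRET substrate 2 h RT; fluorescence intensity read.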

For experiment [11] the target is unchanged. Description: qHTS assay to identify small molecule antagonists of the estrogen receptor beta (ER-beta) signaling pathway (AID 1259378; active = well fitted inhibition curve with a large enough effect in the signal ratio in the repeat runs, not every such curve was filed as active; the % refers to the signal ratio). A digest of the protocol:
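Antagonist mode: compounds added to beta-lactamase reporter HEK293T ER-beta-UAS cells stimulated with E2 (1nM final), 16 hr at 37C. LiveBLAzer B/G FRET substrate, 2 hours room temperature, fluorescence read-out.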

Experiment [12] can be described thus: qHTS assay to identify small molecule agonists of the androgen receptor (AR) signaling pathway in the presence of an antagonist - cell viability counter screen (AID 1259379).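 Also: MDA-kb2 human breast cancer cells carrying an MMTV luciferase reporter; series mostly up to about 92 µM; nearly all actives have a fitted effect of over 25% in size.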 Summed up:
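Nilutamide-containing (3.0uM final) MDA-kb2 cultures, 3,000 cells/well, were treated with compounds across 15 concentrations. After 16 hr at 37C with no CO2, cell viability was determined by CellTiter-Fluor fluorescence in the luciferase assay wells.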

Experiment [13] in a line: qHTS assay to identify small molecule agonists of the estrogen receptor beta (ER-beta) signaling pathway - cell viability counter screen (AID 1259380). Also: nearly all actives have a fitted effect of over 30% in size. A digest of the protocol:
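Steps: plate ER-beta-UAS-bla HEK293T cells, rest 6 hr; add compounds in DMSO; incubate 16 hr at 37C, 5% CO2; add FRET substrate 2 hr; add CellTiter-Glo, wait 30 min at room temperature; read luminescence.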

Experiment [14] in a line: qHTS assay to identify small molecule agonists or antagonists of the thyroid stimulating hormone receptor (TSHR) signaling pathway - wild type cell line counter screen (AID 1259384; calls by dose curve). A digest of the protocol:
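Counter screen in untransfected Hek293: compounds (15-point titration, triplicate) plus phosphodiesterase inhibitor Ro20-1724 added after 18 h plating; 30 min RT. Intracellular cAMP via competitive d2/cryptate immunoassay, 1 h incubation.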

In experiment [15] the target is Estrogen receptor (Homo sapiens) (UniProt P03372). In words: qHTS assay to identify small molecule antagonists of the estrogen receptor alpha (ER-alpha) signaling pathway using the BG1 cell line in the presence of 0.1 nM 17-beta-estradiol (AID 1259244). Also: nearly all actives have a fitted effect of over 50% in size. A digest of the protocol: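 Reporter is a stably transfected luciferase under four estrogen responsive elements in VM7Luc4E2 cells expressing native full-length ER-alpha; inhibition of 0.1 nM (final) 17beta-estradiol-driven signal over 22 h is read by luminescence.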
Estrogen receptor (Homo sapiens), sequence (P03372 whole entry, looked up): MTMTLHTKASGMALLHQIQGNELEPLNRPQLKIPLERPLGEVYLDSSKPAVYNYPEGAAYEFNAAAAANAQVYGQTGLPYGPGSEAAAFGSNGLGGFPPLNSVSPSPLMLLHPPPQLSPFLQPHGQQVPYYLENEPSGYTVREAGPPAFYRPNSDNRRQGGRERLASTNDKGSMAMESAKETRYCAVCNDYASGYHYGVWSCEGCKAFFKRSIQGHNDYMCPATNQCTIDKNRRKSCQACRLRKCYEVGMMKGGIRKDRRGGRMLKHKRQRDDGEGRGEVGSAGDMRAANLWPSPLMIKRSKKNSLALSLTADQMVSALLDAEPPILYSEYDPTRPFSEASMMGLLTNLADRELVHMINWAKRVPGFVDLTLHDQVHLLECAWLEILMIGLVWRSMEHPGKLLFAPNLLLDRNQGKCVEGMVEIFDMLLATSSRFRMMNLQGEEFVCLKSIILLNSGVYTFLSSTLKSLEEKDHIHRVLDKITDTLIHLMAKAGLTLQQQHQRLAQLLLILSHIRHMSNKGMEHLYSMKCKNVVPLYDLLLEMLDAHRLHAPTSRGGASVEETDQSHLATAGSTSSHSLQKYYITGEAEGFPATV

The nature of experiment [16]: qHTS assay to identify small molecule antagonists of the estrogen receptor beta (ER-beta) signaling pathway - cell viability counter screen (AID 1259382). Also: series mostly up to about 92 µM; nearly all actives have a fitted effect of over 55% in size. Summed up: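 Viability is scored by CellTiter-Glo luminescence (30 min, room temperature) in ER-beta-UAS-bla HEK293T wells already read for reporter fluorescence. Compound exposure lasts 16 hr at 37C alongside 1nM 17-beta-estradiol in charcoal-stripped serum medium.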

The target of experiment [17] is Estrogen receptor (Homo sapiens) (UniProt P03372). Description: qHTS assay to identify small molecule agonists of the estrogen receptor alpha (ER-alpha) signaling pathway in the presence of an antagonist (AID 1259383; calls by dose curve; also: top concentration of the series differs between compounds; nearly all actives have a fitted effect of over 15% in size). A digest of the protocol: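 Readout was ERE-driven luciferase luminescence in VM7Luc4E2 cells, which express full-length ER-alpha endogenously. Compounds were tested at 15 concentrations for 22hr alongside 10.0nM ICI-182,780 (final concentration).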

Experiment [18] is described as follows: qHTS assay to identify small molecule antagonists of the sonic hedgehog signaling (Shh) pathway - cell viability counter screen (AID 1259367). Also: nearly all actives have a fitted effect of over 55% in size. Also: potency is read from the fitted curve at half-maximal effect. Summed up:
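Viability was read by CellTiter-Fluor fluorescence in the same wells, reagent added 23 hr into compound treatment and incubated 1 hr at 37C. The 3T3 Gli1-Luc reporter cells (2,000/well) received conditioned medium after compound and ran 24 hr.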

Experiment [19] concerns the target Androgen receptor (Homo sapiens) (UniProt P10275). Description: qHTS assay to identify small molecule antagonists of the androgen receptor (AR) signaling pathway using the MDA cell line in the presence of 0.5 nM R1881 (AID 1259243). Also: nearly all actives have a fitted effect of over 50% in size. Summed up: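 Antagonist mode quantitative HTS in MDA-kb2 MMTV-luciferase cells, agonist R1881 at 0.5 nM final, 16 hr exposure at 37C and 0% CO2, luminescent detection.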

For experiment [20] the target is unchanged. In words: qHTS assay to identify small molecule agonists of the androgen receptor (AR) signaling pathway in the presence of an antagonist (AID 1259381; calls by dose curve; also: nearly all actives have a fitted effect of over 15% in size). Summed up:
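Reporter-gene luminescence from MDA-kb2 cells exposed 16hr at 37C (0% CO2) to 15-point compound titrations with 3.0uM final nilutamide as AR antagonist.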

Each structure is given as a SMILES string. Unmarked numbers belong to inactive results. Results filed as inconclusive are left out. Active and inactive are the calls of the source. Unless noted, calls follow the shape of the dose curve; as a rule, active = well fitted curve in the direction sought with a large enough effect in the repeat runs; inconclusive = weak or mixed curves; inactive = no such curve, though single readings can be large; an effect the other way counts as inactive or inconclusive.
% is scaled to controls: 0 for no effect and ±100 for the full control effect.

Estrogen receptor beta (Homo sapiens), sequence (Q92731 whole entry, looked up): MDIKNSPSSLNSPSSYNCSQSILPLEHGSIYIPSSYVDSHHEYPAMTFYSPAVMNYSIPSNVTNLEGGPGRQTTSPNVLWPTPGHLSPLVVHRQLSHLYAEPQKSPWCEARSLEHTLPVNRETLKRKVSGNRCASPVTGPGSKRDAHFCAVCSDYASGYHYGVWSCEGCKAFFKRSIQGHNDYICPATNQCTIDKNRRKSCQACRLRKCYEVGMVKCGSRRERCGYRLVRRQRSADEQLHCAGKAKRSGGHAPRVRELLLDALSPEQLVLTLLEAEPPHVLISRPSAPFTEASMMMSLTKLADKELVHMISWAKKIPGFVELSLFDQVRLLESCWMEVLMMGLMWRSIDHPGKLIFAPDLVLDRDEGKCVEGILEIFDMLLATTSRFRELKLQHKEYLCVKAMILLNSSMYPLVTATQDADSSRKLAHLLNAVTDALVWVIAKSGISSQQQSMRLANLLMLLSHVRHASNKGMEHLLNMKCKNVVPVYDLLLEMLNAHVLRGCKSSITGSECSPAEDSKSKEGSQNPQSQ
Androgen receptor (Homo sapiens), sequence (P10275 whole entry, looked up): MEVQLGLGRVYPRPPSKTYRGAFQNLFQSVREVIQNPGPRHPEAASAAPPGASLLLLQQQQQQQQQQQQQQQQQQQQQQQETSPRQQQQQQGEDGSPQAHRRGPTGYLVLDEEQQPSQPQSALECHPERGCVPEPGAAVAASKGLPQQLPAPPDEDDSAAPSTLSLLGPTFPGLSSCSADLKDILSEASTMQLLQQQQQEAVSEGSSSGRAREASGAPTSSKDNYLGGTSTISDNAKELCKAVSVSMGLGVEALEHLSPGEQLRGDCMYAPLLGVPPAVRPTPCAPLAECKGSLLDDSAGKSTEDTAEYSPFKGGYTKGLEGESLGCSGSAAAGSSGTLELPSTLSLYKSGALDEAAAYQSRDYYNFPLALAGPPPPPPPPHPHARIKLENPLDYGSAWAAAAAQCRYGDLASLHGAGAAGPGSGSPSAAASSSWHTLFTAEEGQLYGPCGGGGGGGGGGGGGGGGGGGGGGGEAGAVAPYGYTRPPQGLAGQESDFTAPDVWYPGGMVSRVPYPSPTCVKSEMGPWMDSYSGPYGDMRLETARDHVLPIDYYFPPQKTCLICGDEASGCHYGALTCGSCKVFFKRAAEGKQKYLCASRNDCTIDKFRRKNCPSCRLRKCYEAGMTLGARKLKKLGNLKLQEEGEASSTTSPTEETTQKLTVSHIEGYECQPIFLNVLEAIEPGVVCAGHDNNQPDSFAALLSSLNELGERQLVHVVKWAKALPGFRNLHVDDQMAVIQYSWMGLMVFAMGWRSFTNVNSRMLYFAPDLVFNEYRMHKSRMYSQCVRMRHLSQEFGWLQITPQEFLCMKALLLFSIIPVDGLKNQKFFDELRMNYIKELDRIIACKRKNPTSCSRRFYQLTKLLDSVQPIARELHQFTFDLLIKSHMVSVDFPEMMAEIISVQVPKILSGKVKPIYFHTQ

As for `Oc1ccccc1C=NCc1ccccc1`, the Potency entry in [1], in [2], in [5], in experiment [7], in experiment [8] and in experiment [9] was “inactive” in each case. In addition, the Potency result in experiment [11], in [12] and in experiment [13] was “inactive” in each case. The outcome in experiment [3], in experiment [4], in experiment [6], in experiment [10] and in experiment [14] was inactive.

As to `C[C@@H]1CN(c2c(F)c(N)c3c(=O)c(C(=O)O)cn(C4CC4)c3c2F)C[C@H](C)N1`, the cytotoxicity increase in [1] was 0.794% [at 15.8 µM]. The activity change, negative = cytotoxicity is 1.55% [at 19 µM] in experiment [2], 4.84% [at 19 µM] in experiment [6], 2.69% [at 19 µM] in experiment [12] and 5.91% [at 19 µM] in experiment [16]. Moreover, the figures for the activity change, negative = inhibition in [15], in experiment [5] and in experiment [9] were -0.515% [at 19 µM], -1.07% [at 19 µM] and 23.6% [at 19 µM], respectively. In addition, in [4], the molecule was classed as inactive. For the same molecule, the viability change, negative = cytotoxic in experiment [7] is 1.22% [at 19 µM]. Further, the activity change in experiment [8] was -0.971% [at 18.9 µM, active compounds read high]. The results for the activation in [10] and in experiment [17] were 3.1% [at 19 µM] and 0.0574% [at 19 µM], respectively. Moreover, in [11], the activity, negative = inhibition is 17% [at 19 µM]. In experiment [14], the cAMP activity change was 4.73% [at 18.9 µM].

With `Oc1ccccc1F`, the Potency entry in [1], in [2], in experiment [5], in experiment [7], in experiment [8] and in experiment [9] was “inactive” in each case. The Potency result in [11], in [12], in [13] and in [17] was “inactive” in each case. For the same molecule, the outcome in experiment [3], in experiment [6], in experiment [10], in experiment [16] and in [14] was inactive.

Regarding `COc1cc2c(cc1N)oc1ccccc12`, the Potency entry in experiment [1], in experiment [2], in [8], in [11], in experiment [12] and in [13] was “inactive” each time. In addition, the outcome in experiment [3], in experiment [6], in experiment [10] and in experiment [16] was inactive. Moreover, the Potency was 62.4 µM (active) in experiment [18] and 27.9 µM (active) in experiment [9].

`NC(=O)NS(=O)(=O)c1ccc(Cl)cc1`: the Potency entry in experiment [1], in experiment [2], in experiment [19], in experiment [5], in experiment [7] and in experiment [18] was “inactive” each time. For the same molecule, the Potency entry in [8], in experiment [9], in [12], in [13], in experiment [20] and in experiment [17] was “inactive” each time. The result in experiment [6], in [16] and in experiment [14] was inactive.

`CCc1cc(Cl)c(OC)c(C(=O)NC[C@@H]2CCCN2CC)c1O`: the Potency result in [1], in experiment [2], in experiment [5], in experiment [7], in [18] and in experiment [8] was “inactive” throughout. Further, the Potency result in [12] and in experiment [17] was “inactive” in each case. For the same molecule, the outcome in experiment [3], in experiment [6] and in experiment [16] was inactive.
